This is a sample that favours compounds with a hit; in the whole collection about 21% have one here.
NS1 inh: influenza NS1 inhibition; Potency, µM (top dose mostly 46.1 µM); 270,000 tested, 0.4% active; AID 2326; calls by dose curve; further: actives are rising curves; nearly all actives have a fitted effect of over 50% in size
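A cell-based growth assay was used: compounds that relieve NS1-induced slow growth of budding yeast raise OD600. Assay medium was yeast nitrogen base with ammonium sulphate and -URA supplement, pH 6.0, with 2% galactose.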
SARS PLpro yeast: inhibitors of SARS-CoV papain-like protease in yeast | S. cerevisiae expressing SARS-CoV PLpro, growth rescue | Potency, µM (titrated, usually from 32.9 µM), usual class: activators | 330,000 tested, 0.19% active; calls by dose curve; further: nearly all actives have a fitted effect of over 55% in size
Pf growth 48h: inhibits P. falciparum growth in the first generation, 48 h. AID 504832. Potency, µM (titrated, usually from 28.7 µM), hits mostly inhibitors. 310,000 tested, 5.9% active. P. falciparum luciferase growth in erythrocytes, 48 h
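Luminescence readout; reporter = integrated firefly luciferase in P. falciparum. RBC culture at 2% hematocrit, 0.1% parasitemia final, 37 C/5% CO2; decreased signal taken as growth inhibition.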
Shiga inhibitor: inhibitors of Shiga toxin in Vero cells | 290,000 tested, 9.2% active | Vero cells, Shiga toxin protein synthesis inhibition reporter | inhibition, % at 38.7 µM; in the data active means inhibition mostly above about 28%, no sharp cut-off; inactive means mostly below about 43%
Pf growth 96h: P. falciparum growth inhibition at 96 hours; P. falciparum luciferase reporter growth, 96 h; Potency, µM (top dose mostly 28.7 µM), usual class: inhibitors; AID 504834; 320,000 tested, 6.9% active
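96 h incubation, 37 C, 5% CO2, of luciferase-reporter P. falciparum-infected RBCs (2% hematocrit, 0.05% parasitemia final) with test compounds; endpoint luminescence.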
Cycloheximide cs: counter-screen for Shiga toxin inhibitors: cycloheximide protein synthesis inhibition; cell reporter, cycloheximide protein synthesis inhibition counterscreen; max response, %; 300,000 tested, 12% active; AID 2314; in the data active means max response mostly above about 13%, no sharp cut-off; inactive means mostly below about 14%; further: read at 38.3 µM for the half of the compounds with a filed dose
Hits are given with their value; n = inactive; u = inconclusive; x = no result given; + = active, no number; ! = not confirmed by another sample; [ ] = remark or other dose. Unless noted, the call rests on the fitted dose curve; in most records, active means well fitted inhibition curve with a large enough effect; inconclusive means small, poorly fitted or top-dose-only effect, or another doubt; inactive means no such curve, though single readings can be large or run the other way.

SMILES	NS1 inh	SARS PLpro yeast	Pf growth 48h	Shiga inhibitor	Pf growth 96h	Cycloheximide cs
O=C(c1ccc(Cl)cc1)c1ccccc1C(=O)N1CCOCC1	n	n	n	n	n	n
Cc1nc(N)sc1C(=O)N/N=C/c1ccc([N+](=O)[O-])cc1	n	n	n	n	n	n
CN1CCN(/N=C/c2cccc(Cl)c2Cl)CC1	n	n	n	41	n	29
Cc1cc(-c2ccccc2)n2ncc(-c3ccccc3)c2n1	n	n	n	97	n	47
O=C(COC(=O)c1cccnc1Cl)NCc1ccco1	x	n	n	n	n	n
Cc1noc(C)c1COC(=O)c1cccnc1SCC(=O)Nc1ccc2c(c1)OCO2	n	n	u	n	9.3µM	n
COc1ccc(OC)c(-c2csc(NC(=O)Cc3ccc(OC)c(OC)c3)n2)c1	n	n	n	n	n	n
CC(C)c1ccc(OCCCN2CCCC2)cc1	n	n	n[0.00184 µM]	n	n	n
C[C@H](CO)N1C[C@H](C)[C@@H](CN(C)C(=O)Nc2ccc(C(F)(F)F)cc2)Oc2ccc(NS(=O)(=O)c3cccs3)cc2C1=O	x	n	x	x	x	x
COC1C(OC(=O)c2ccc(C)[nH]2)C(O)C(Oc2ccc3c(O)c(NC(=O)c4ccc(O)c(CC=C(C)C)c4)c(=O)oc3c2Cl)OC1(C)C (stereo unspecified)	u	n	5.86µM	n	u	n
Cc1ccc(S(=O)(=O)c2nc(S(C)(=O)=O)sc2N2CCC(C(N)=O)CC2)cc1	n	n	u	n	8.3µM	n
COc1ccc(OCc2ccc(C(=O)O)cc2)cc1	n	n	n	n	n[5.75 µM]	18
COC(=O)c1ccc(CNC(=O)COC(=O)/C=C/c2cc(OC)c(OC)c(OC)c2)cc1	x	n	x	x	x	x
COC(=O)c1ccc(-n2nnnc2SCC(=O)Nc2ccccc2OC)cc1	n	n	n	n	x	n
CCC(C)C(=O)Nc1nc(C)c(-c2csc(Nc3cc(OC)ccc3OC)n2)s1 (stereo unspecified)	n	n	2.3µM	n	9.3µM	n
Cc1cc(C=O)c(C)n1CC1CCCO1 (stereo unspecified)	n	n	n	n	x	n
CC(=O)C1=C(O)C(=O)N(c2ccc(Br)cc2)C1c1cccc([N+](=O)[O-])c1 (stereo unspecified)	n	n	n	n	n	n
CCOC(=O)c1cc(CC)sc1NC(=O)CN1C(=O)C(=O)N(CC(C)C)C1=O	x	n	n	x	n	x
Cc1noc(/C=C/N(C)C)c1S(=O)(=O)N1CCCC(C(=O)NCc2ccccc2Cl)C1 (stereo unspecified)	u	n	u	n	n	n
CC(C)CN1C=C2C(=O)C(C)(OC(=O)C3CCCC3)C(=O)C=C2C=C1c1ccsc1 (stereo unspecified)	n	n	u	n	10.4µM	n
c1ccc(OCCn2cnc3ccccc32)cc1	n	n	n	n	n	29
COc1cc(Br)c(C(C)NC(=O)c2cccc(Br)c2)cc1OC (stereo unspecified)	n	n	1.9µM	n	1.7µM	n
COCCNC(=O)c1cc(-c2ccc3c(c2)OCO3)on1	n	u	n	98.2	n	28.5
c1cnc2c(c1)ccc1cccnc12	n	n	5.86µM	n	3.29µM	+!
CCOC(=O)c1ccc(-n2c(C)ccc2C)cc1	n	n	n	n	7.38µM	n
SMILES	NS1 inh	SARS PLpro yeast	Pf growth 48h	Shiga inhibitor	Pf growth 96h	Cycloheximide cs
O=C(Oc1cc(Cl)ccc1Cl)c1ccc(N2CCOCC2)c([N+](=O)[O-])c1	n	n	n	n	n	n
Cc1ccccc1CC1(CO)CCCN(C(=O)c2ccccc2N(C)C)C1 (stereo unspecified)	n	n	u	n	0.928µM	n
COc1ccc(C2/C=C\CN(S(=O)(=O)c3ccc(-c4ccccc4)cc3)CC(=O)N2Cc2ccc(F)cc2)cc1 (stereo unspecified)	n	n	11.7µM	68.1!	4.65µM	n
CN1CCc2cccc(Cl)c2CC1	n	x	n	x	u	x
CCOc1ccc(NC(=O)c2ccc(N)cc2)cc1	n	n	n	25	n	12
O=c1ccc2ccccc2n1Cc1cccc(F)c1	n	n	n	n	u	n
CC(Cc1cccs1)NC(=S)Nc1ccc(Cl)c(Cl)c1 (stereo unspecified)	n	x	n	+	u	n
S=C(NC1CCCCCC1)NC1CCCC1	x	n	n	n	n	n
CC1CC(c2ccccc2)NS(=O)(=O)O1 (stereo unspecified)	n	n	n	n	n	n
C=CCSC1=N/C(=C\c2cc(OCC)c(OC(C)=O)c([N+](=O)[O-])c2)C(=O)S1	n	n	n	n	u	n
CC(C)C(=O)N1CCc2cc(-c3csc(N)n3)ccc21	n	u	10.4µM	n	n	21.6
Cc1ccc(/C(O)=C2/C(=O)C(=O)N(Cc3cccnc3)C2c2ccccn2)cc1 (stereo unspecified)	u	n	n	n	x	n
COc1ccc(C(=O)C2CCCN(C(=O)Cn3nc(C)cc3C)C2)cc1F (stereo unspecified)	n	n	n	n	n	n
Cc1cc(C)c(NC(=O)COC(=O)/C=C/c2cccs2)c(C)c1	n	n	n	n	n	n
CCCNc1c(NC(=O)COc2ccc(Cl)cc2)c(=O)oc2ccccc12	n	n	0.066µM	n	u	n
CN(C)S(=O)(=O)c1ccc(NC(=O)COc2ncnc3sccc23)cc1	x	n	n	n	n	n
Cn1ccnc1SCC(=O)Nc1cc(S(=O)(=O)N2CCOCC2)ccc1Cl	n	n	n	n	n	n
Cc1ccc(S(=O)(=O)Nc2ccc(N=Nc3ccc(O)cc3)cc2)cc1	n	n	n	n	n	n
CCC1CCCCN1CCCNC(=O)c1ccc(CS(=O)(=O)c2ccccc2OC)o1 (stereo unspecified)	n	n	n	n	n	n
CCN(CC)S(=O)(=O)c1ccc(OC)c(NC(=O)c2ccc3c(c2)OCO3)c1	x	n	n	n	n	n
c1ccc(CNc2nc3ccccc3[nH]2)cc1	n	n	n	n	n	25.5
O=C(CC(c1ccco1)S(=O)(=O)c1ccccc1)c1ccc(F)cc1 (stereo unspecified)	n[9.22 µM]	n	n	39	x	25
COc1ccccc1CCNC(=O)/C(=C/c1cccnc1)NC(=O)c1ccccc1	n	n	n	n	10µM	n
Cc1ccc(NC(=S)Nn2cnnc2)cc1	n	n	n	n	n	n
CNCC(N)C(=O)O (stereo unspecified)	x	x	x	n	x	n
Cc1ccc(C)c(OCCCNCc2ccccc2)c1	n	n	n	x	n	n
CCN1CCCC1CNC(=O)c1csc2c1CCCC2 (stereo unspecified)	n	n	n	n	u	n

Assay outcomes from PubChem BioAssay.
